Shown are actives, neighbours in structure and some others; about 1.8% of the full set was active somewhere.
PGE2 EP2 inh – human EP2 receptor antagonists, primary screen, TR-FRET cAMP, C6 glioma cells | Prostaglandin E2 receptor EP2 subtype (Homo sapiens), P43116 | C6 glioma cells expressing human EP2; cells stimulated with saturating PGE2 | 260,000 tested, 0.52% active | inhibition, % at 25 µM | AID 1422, 2008;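 active = percent inhibition above 40 after rounding to a whole number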;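 note: rat C6 glioma host cells with rolipram phosphodiesterase inhibitor present; the protocol text gives 20 µM as final concentration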
PERK inhibitor – block of dimerizer-induced PERK translation repression, primary screen, PERK inhibitor project, CHO PERK-DD cells, SEAP luminescence, HTS. inhibition, % at 5.6 µM. Eukaryotic translation initiation factor 2-alpha kinase 3 (Homo sapiens), Q9NZJ5. 220,000 tested, 0.17% active. CHO PERK-DD fusion, SEAP luminescence translation reporter;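 active = inhibition above the mean inhibition of all tested compounds plus 3 SD, set separately per screening campaign, cut at about 2.9% in these data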;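 note: PERK kinase domain activated by AP20187 dimerizer at 100 nM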
EP2 modulator – EP2 receptor modulators, cAMP readout, primary screen, cell-based, HTRF cAMP, PGE2 stimulation. 260,000 tested, 0.83% active. Prostaglandin E2 receptor EP2 subtype (Homo sapiens), P43116. EP2-expressing cells, cAMP HTRF FRET, PGE2 co-stimulation. induction, % at 25 µM;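 active = compounds whose cAMP rise, as percent of the full-agonist control response, exceeds 60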;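 note: rat C6 glioma line stably carrying human EP2 under a CMV promoter; the protocol text gives 20 µM as final concentration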
eIF4E 4G PPI – eIF4E–eIF4G protein interaction inhibitors, primary screen, biochemical, uHTS, TR-FRET, eIF4GI fragment. TR-FRET eIF4E-eIF4GI(517-606) binding, 2 h. inhibition, % at 21.7 µM. 220,000 tested, 0.37% active. AID 782, 2007;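 active = inhibition above about 30%, limit read from the data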
Numbers stand for hits; – = inactive; · = no result given; + = active, no number; ! = not active in a repeat; [ ] = remark or other dose.

SMILES | PGE2 EP2 inh | PERK inhibitor | EP2 modulator | eIF4E 4G PPI
COc1ccc2cc(C#N)c(SCC(=O)N3CCCC(C)C3)nc2c1 (centres undefined) | – | · | – | ·
O=C(NC1CCCC1)c1ccccc1OCc1ccccc1 | – | – | 62 | –
CC(=O)c1ccc(NC(=S)N(CCCN(C)C)Cc2ccccc2)cc1 | 128.2 | – | – | –
O=C(CSc1nc(-c2ccc(F)cc2)nc2c1Cc1ccccc1O2)Nc1cccc(C(=O)O)c1 | – | – | – | 63
Cc1ccc2c(c1)C1C=CCC1C(C(=O)O)N2 (centres undefined) | – | – | – | 65[fluorescence artefact?]
Cc1ccccc1NC(=O)CSCC(=O)Nc1ccccc1C | – | – | – | –
CCc1ccc(-n2c(SCC(=O)N3Cc4ccccc4CC3C(=O)O)nnc2-c2ccncc2)cc1 (centres undefined) | – | 3.4 | – | –
CCOc1ccc2[nH]cc(C(=O)N3CCCCC3)c(=O)c2c1 | – | · | – | ·
Cc1ccc(-c2nnn(CC(=O)N(c3cccc(F)c3)C(C(=O)NC(C)(C)C)c3cccs3)n2)o1 (centres undefined) | – | · | – | ·
Cn1c(COc2ccccc2)nnc1SCC(=O)N(C1CCCCC1)C1CCCCC1 | – | · | 74.1 | ·
O=C1NN(c2cccc(Br)c2)C(=O)/C1=C/c1ccc(-c2cc([N+](=O)[O-])ccc2O)o1 | – | – | – | 34.3
COc1cccc2c1NC(C(=O)O)C1CC=CC21 (centres undefined) | – | – | – | 48[fluorescence artefact?]
O=C(Nc1ccc(F)c(Cl)c1)c1nc2ncccn2n1 | – | · | – | ·
Cc1cccc(NC(=O)CN2CCN(Cc3ccc4c(c3)OCO4)CC2)c1 | – | · | – | ·
Cn1c(COc2ccccc2)nnc1SCC(=O)NNC(=O)C1CCCCC1 | – | – | – | –
Cc1ccc2nc3c(cc(C(=O)NCCc4ccccc4)c(=N)n3C(C)C)c(=O)n2c1 | – | · | – | ·
Cc1cccc2cc(CN(CCN3CCOCC3)C(=O)Nc3ccc(F)cc3)c(=O)[nH]c12 | – | · | – | ·
COc1ccc(Oc2nc3c(c(=O)n(C)c(=O)n3C)n2Cc2ccccc2)cc1 | – | – | – | –
CCC(c1nnnn1Cc1ccco1)N(Cc1cc2ccc(OC)cc2[nH]c1=O)C1CCCC1 (centres undefined) | – | · | – | ·
CCCCN=Cc1c(C)[nH]n(-c2ccccc2)c1=S | – | – | – | –
O=C(O)c1cc(-c2ccc(/C=C3/SC(=S)N(Cc4ccccc4)C3=O)o2)ccc1Cl | – | – | – | 62
N#Cc1ccc(-c2csc(NC3=NCCCCC3)n2)cc1 | – | – | – | 53[fluorescence artefact?]
COc1ccc(NC(=O)C2CCCN2C(=O)Nc2cccc(C(C)=O)c2)cc1 (centres undefined) | – | · | – | ·
O=c1c(O)c(-c2ccccc2)oc2ccccc12 | 112 | · | – | ·
O=C(Nc1nc2ccsc2c(=O)s1)c1ccc(Cl)cc1 | 43.2 | – | – | –
SMILES | PGE2 EP2 inh | PERK inhibitor | EP2 modulator | eIF4E 4G PPI
Cc1sc2nc(C3CC3)n(C3CCN(CC(=O)NC(C)(C)C)CC3)c(=O)c2c1C | · | · | – | ·
O=C(NC1CCCc2c1cnn2-c1ccc(F)cc1F)c1ccccn1 (centres undefined) | 45.4 | – | – | –
COc1cccc(NC(=O)COc2ccc(N3CC(C(N)=O)CC3=O)cc2)c1 (centres undefined) | – | · | – | ·
Cc1ccc(-n2c(-c3ccc(Cl)cc3)c[n+]3c2CCC3)cc1 | – | – | – | 94.2
O=C(N=c1ccn(-c2nc3ccccc3nc2NS(=O)(=O)c2ccccc2)cc1)c1cccs1 | 49 | – | – | –
O=C(NC1CCCCC1)C1CC(=O)N(c2ccc(Cl)cc2)C1 (centres undefined) | – | – | – | –
Cc1ccnc(NS(=O)(=O)c2cc(C(F)(F)F)ccc2Cl)c1 | – | 3.4 | – | –
COC(=O)c1sc(-c2ccc(Cl)cc2)cc1NC(=O)c1ccccc1C(=O)O | 52.8 | – | – | –
CC[n+]1c(/C=C/c2ccc(N(C)C)cc2)ccc2cc(C)ccc21 | – | · | – | ·
COc1cc(/C=C2\SC(=O)N(c3cccc(Cl)c3)C2=O)cc([N+](=O)[O-])c1O | – | – | – | 61.3
CCN(CC)C(=O)C1CCN(S(=O)(=O)c2ccc(OC)c(C)c2)CC1 | – | · | – | ·
Cc1nc2ccccc2n1-c1ccccc1 | – | – | – | –
N#CC1(Cc2ccc(Cl)cc2)c2ccccc2C=CN1C(=O)c1ccccc1 (centres undefined) | – | – | 63.4 | –
COC(=O)C1C(=O)C2=C(CC1C)Nc1ccccc1NC2c1cccc(OC)c1OC (centres undefined) | – | · | – | ·
CSc1nsc(SCC(=O)Nc2ccc3c(c2)OCCO3)n1 | – | 3.1 | – | –
CN1CCCC[C@@H]1CCN1c2ccccc2Sc2ccc(S(C)=O)cc21 (some centres undefined) | 44.5 | · | – | ·
COc1ccc(-n2nnnc2SCC(=O)Nc2cc(C)ccc2C)cc1OC | – | · | – | ·
CC(=O)Nc1ccc2c(c1)/C(=C/c1ccc([N+](C)(C)C)cc1)c1ccccc1-2 | 47.9 | · | – | ·
Cc1nn2c(N)c(C#N)cnc2c1-c1ccc(Cl)cc1 | · | – | – | –
Cc1ccccc1C1c2[nH]c3ccccc3c2CCN1CCCn1cccn1 (centres undefined) | – | – | 63.6 | –
CCc1nn(CC(=O)NCCc2ccc(F)cc2)c(=O)c2cc3ccsc3n12 | · | · | – | ·
CCC(=O)Nc1nc2c(Cl)c(Cl)ccc2s1 | 66.8 | · | – | ·
O=C1c2ccncc2C(=O)N1c1cccc(Cl)c1 | – | 4.0 | – | –
Cc1ccc2cc(C)c(SCC(=O)N3CCCC(C)C3)nc2c1 (centres undefined) | – | · | 62.0 | ·
CCSc1nc(C)c(I)c(=O)[nH]1 | – | · | – | ·
SMILES | PGE2 EP2 inh | PERK inhibitor | EP2 modulator | eIF4E 4G PPI
COc1ccc(CC(=O)Nc2nn(C)c3nc4c(C)cccc4cc23)cc1 | 48 | – | – | –
O=C(Nc1ccc(-c2cn3ccccc3n2)cc1)c1cccs1 | – | – | – | –
C=CCc1cc(C)ccc1OCCOCCC(C(=O)OCC)C(=O)OCC | – | – | 62.5 | –
CC(C)C(=O)N1CCN(c2ccccc2NC(=O)c2ccc(F)cc2)CC1 | – | · | – | ·
c1ccc2c(c1)OCC(c1csc3ncnc(N4CCOCC4)c13)O2 (centres undefined) | – | – | – | –
CC(C)(C)c1[nH]nc2c1C(c1c(F)cccc1F)C(C#N)=C(N)O2 (centres undefined) | – | · | – | ·
O=C1c2ccccc2C(=O)c2c(Nc3ccc(CCO)cc3)ccc(O)c21 | – | – | – | –
COc1ccc(OC)c(NC(=O)CSc2nc(C3CCCCC3)nc3ccccc23)c1 | – | · | 61 | ·
Cc1cc(N2CCOCC2)n2nc(C)c(-c3ccccc3)c2n1 | – | – | – | 88.9
Cc1ccc(C2=C(Cl)C(=O)C(c3ccc(C)cc3)=C(Cl)C2=O)cc1 | 46.4 | · | – | ·
C=CCn1c(SCCN2C(=O)c3ccccc3C2=O)nc2scc(-c3ccccc3)c2c1=O | 66 | – | – | –
COc1cccc(/C(O)=C2/C(=O)C(=O)N(Cc3cccnc3)C2c2ccc(O)c(OC)c2)c1 (centres undefined) | – | · | – | ·
COCCOC(=O)C1=C(N)Oc2cc(C)oc(=O)c2C1c1ccc(C(F)(F)F)cc1 (centres undefined) | – | · | – | ·
CCCCC1C(=O)CC[C@H]2[C@@H]1CC(=O)[C@@H]2C/C=C\CCCC(=O)O (some centres undefined) | – | – | 80 | –
COc1ccc(-c2c(C)nn3c(N4CCN(C)CC4)cc(C)nc23)cc1 | · | · | – | ·
CCNC(=S)N(CCN(C)C)Cc1cc2cc(CC)ccc2[nH]c1=O | – | · | 63 | ·
O=C(Nc1ccc2nn(-c3ccccc3)nc2c1)c1cccnc1 | 39.8 | – | – | –
C/C(=N\N(c1ccccc1)c1ccccc1)c1ccco1 | – | – | 61.7 | –

Compound activity (PubChem)
